# Experimental data as given in the supplement of paper PMC7801607.
# What was measured:
# CHO = assay: % viability of CHO cells (MTT); higher = less toxic; settings: 48 h
# How it was run: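 CHO cells seeded at 10^6 cells/well were exposed to compound at 2 or 20 µM for 48 h. Survival, as percent of untreated cells, was measured with the colorimetric tetrazolium (MTT) assay.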
# HepG2-A16-CD81 = assay: % inhibition of HepG2 viability (CellTiter-Glo); higher = more toxic; settings: 5 µM;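 also: HepG2-A16-CD81 hepatoma cells plated as in the liver-stage assay but without sporozoites, with DMSO wells as negative and 25 µM puromycin as positive control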
# [1] = system: Plasmodium falciparum NF54 stage IV/V gametocytes; assay: % inhibition of gametocyte viability (PrestoBlue); higher = more inhibition; settings: 48 h
# How it was run: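 Compound was tested at 1 or 5 µM against Stage IV/V NF54 gametocytes plated at 100 µL/well (2% gametocytaemia, 5% haematocrit). After 48 h of stationary, hypoxic incubation at 37 °C, 10 µL PrestoBlue was added for 2 h before reading 612 nm fluorescence from 70 µL of transferred supernatant. Gametocyte viability inhibition, as a percentage, was scaled against vehicle and kill controls from a single run.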
# [2] = system: Plasmodium falciparum NF54 asexual blood stage; assay: % inhibition of asexual blood stage proliferation (pLDH); higher = more inhibition; settings: 72 h
# How it was run: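 In 96-well plates, compound at 2 or 20 µM was added to Plasmodium falciparum NF54 ring-stage cultures (1% haematocrit, 2% parasitaemia). Plates were incubated for 72 h at 37 °C in 4% CO2, 3% O2 and 93% N2, and survival was then read at 620 nm using the parasite lactate dehydrogenase assay. Inhibition of asexual proliferation, expressed as a percentage, was normalised to controls.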
# [3] = system: Plasmodium falciparum NF54 stage IV/V gametocytes; assay: % inhibition of gametocyte viability (ATP bioluminescence); higher = more inhibition; settings: 24 h
# How it was run: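 Density gradients were used to enrich stage IV/V NF54 gametocytes, which were then seeded into 96-well plates at 30,000 per well with compound at 1 or 5 µM. The plates were incubated at 37 °C for 24 h, and ATP was measured with the Promega BacTiter Glo bioluminescence system. Percent inhibition of gametocyte viability was normalised to the plate controls from a single run.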
# [4] = system: Plasmodium falciparum NF54 stage IV/V gametocytes; assay: % inhibition of gametocyte viability (luciferase reporter); higher = more inhibition; settings: 48 h
# How it was run: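 Compound at 1 or 5 µM was added to stage IV/V NF54-Pfs16-GFP-Luc gametocytes (2% gametocytaemia, 2% haematocrit) and incubated stationary and hypoxic at 37 °C for 48 h. A GloMax-Multi+ reader measured luminescence over 10 s integration on 30 µL lysate plus 30 µL Promega luciferin substrate. Percent inhibition values were normalised to controls within a single run.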
Compound,% viability of CHO cells (CHO; 2 µM),% viability of CHO cells (CHO; 20 µM),% inhibition of HepG2 viability (HepG2-A16-CD81),% inhibition of gametocyte viability ([1]; 1 µM),% inhibition of gametocyte viability ([1]; 5 µM),% inhibition of asexual blood stage proliferation ([2]; 2 µM),% inhibition of asexual blood stage proliferation ([2]; 20 µM),% inhibition of gametocyte viability ([3]; 1 µM),% inhibition of gametocyte viability ([3]; 5 µM),% inhibition of gametocyte viability ([4]; 1 µM),% inhibition of gametocyte viability ([4]; 5 µM)
Cc1c[nH]c(=O)nc1NCc1ccccc1,36.1%,22.7%,-0.05%,6.6%,11.5%,22.3%,60.5%,< 0%,< 0%,< 0%,4.07%
CC(Cc1ccccc1)C(=O)Nc1ccc(Cl)cc1C(=O)O (stereo not drawn),102%,99.8%,5.78%,< 0%,< 0%,35.5%,76.5%,< 0%,< 0%,13.7%,11.5%
C[C@@H](NC(=O)c1cccc(-c2c[nH]c(-c3cc4ccccc4cn3)n2)c1)c1ccc(F)cc1,91.9%,101%,-1.52%,9.05%,8.49%,21.8%,72.3%,28.5%,83.2%,0.447%,1.09%
CCc1cc(CCC(=O)Nc2ccccc2O)c(=O)[nH]c1C,90.7%,106%,0.672%,5.05%,16.3%,-8.67%,47.7%,< 0%,< 0%,< 0%,< 0%
O=c1ccc2ncc(=O)n3c2n1CC3CN1CCC(NCc2cc3c(cn2)OCCC3)CC1 (stereo not drawn),124%,97.3%,6.64%,< 0%,28.4%,12.5%,40.4%,0.762%,< 0%,< 0%,< 0%
CO/N=C(\C(=O)N[C@@H]1C(=O)N2C(C(=O)OCOC(=O)C(C)(C)C)=C(/C=C\c3scnc3C)CS[C@H]12)c1csc(N)n1,146%,60.3%,-3.45%,< 0%,1.37%,7.74%,37.7%,0.449%,5.98%,< 0%,22.6%
CCCCc1ccc(-c2cc(C(=O)O)cc(-c3ccc(Cl)cc3)n2)cc1,93.4%,108%,14.4%,9.55%,12.3%,43%,102%,< 0%,< 0%,0.176%,8.67%
Cc1cc(-c2ccccc2)c(C(=O)C(=O)Nc2ccc(N3CCN(c4ncc(F)cn4)CC3)cc2)n1C,90.7%,72.7%,10.6%,< 0%,< 0%,2.18%,63.9%,5.9%,5.39%,< 0%,< 0%
Oc1c(C(Nc2nc3ccccc3s2)c2ccc(OC(F)F)cc2)ccc2cccnc12 (stereo not drawn),79.6%,74.4%,45.6%,26.7%,60.6%,70.5%,65.8%,22.2%,24.6%,12.2%,54.3%
CCn1cc(C(=O)O)c(=O)c2cc(F)c(N3CCNC(C)C3)c(F)c21 (stereo not drawn),104%,102%,0.454%,34.9%,43.8%,36.8%,28.9%,< 0%,< 0%,< 0%,< 0%
O=C(NCc1ncc(C(F)(F)F)cc1Cl)c1c(Cl)cccc1Cl,91.7%,72.6%,2.83%,< 0%,3.98%,18.8%,1.98%,< 0%,< 0%,< 0%,< 0%
O=S(=O)(NCB(O)O)c1cc2c(Cl)ccc(Cl)c2s1,91.2%,59.2%,30.9%,22.6%,27.1%,-17.5%,-8.49%,< 0%,< 0%,< 0%,< 0%
N#C/C(=C1/SC[C@H](c2ccc(Cl)cc2Cl)S1)n1ccnc1,113%,118%,10%,11.8%,16.4%,48.7%,22.8%,< 0%,< 0%,< 0%,1.63%
C(=C\c1nc2ccccc2[nH]1)/c1ccc2c(c1)OCO2,110%,50.4%,6.95%,57.1%,71.2%,15.3%,29.1%,< 0%,< 0%,5.91%,73.3%
N#Cc1cc([N+](=O)[O-])ccc1Oc1ccccc1Cl,104%,84.9%,-4.08%,55%,53.9%,-2.85%,84.9%,< 0%,< 0%,< 0%,< 0%
O=C(O)c1ccc(-n2nc(-c3ccccc3O)nc2-c2ccccc2O)cc1,85.7%,106%,3.21%,8.04%,< 0%,-5.88%,-5.43%,< 0%,< 0%,< 0%,< 0%
CC(=N)N1CC[C@H](SC2=C(C(=O)O)N3C(=O)[C@@H]([C@@H](C)O)[C@H]3C2)C1,85.2%,33.9%,-4.07%,< 0%,< 0%,5.77%,14.6%,< 0%,< 0%,< 0%,0.678%
Cc1cc(Nc2ccc(F)cc2)nc(SCc2nc3ccccc3[nH]2)n1,91.4%,101%,4.62%,19%,32.7%,-9.36%,-3.55%,1.25%,33.8%,< 0%,< 0%
